From PMC5540273 (PLoS ONE, 2017)
Where “and” joins values, the source holds several entries; their conditions need not be identical. Equal values may be shown once.

These compounds were tested on T1, MEK6. Conditions: concentration: 1 μM, replicates: in singlicate; 1 µM; n = 1.
T1 construct: gene MAP2K6
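Further: KINOMEscan kinase panel screen.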

With `CC(C)(CN)c1nc(-c2ccc(Cl)c(O)c2)c(-c2ccncc2)[nH]1.O=C(O)C(F)(F)F` [SB-477794] the “%Inh” value was 0% and 100%.
For `NCCNS(=O)(=O)c1ccc(-c2ccnc3[nH]ccc23)cc1` [GSK977617], the “%Inh” value was 18% and 11%.
In the case of `Cl.Cl.Cl.Fc1ccc(-c2ncn(C3CCNCC3)c2-c2ccnc(Nc3ccccc3)n2)cc1` [SB-238039], the “%Inh” value was 59% and 42%.

Same assay, conditions: concentration: 1 μM, replicates: in singlicate; n = 1

In order of falling “%Inh” value:
1. CC(C)Oc1ccc2c(-c3ccnc(Nc4ccc(N5CCN(C)CC5)cc4)n3)cnn2n1 [GW696155]  53%
2. NS(=O)(=O)CCc1cccc(Nc2nccc(-c3c(-c4cccc(NC(=O)c5c(F)cccc5F)c4)nn4ccccc34)n2)c1 [GSK336735]  47%
3. NCC(NC(=O)c1cc(-c2cn[nH]c2)c(-c2ccnc3[nH]ccc23)s1)c1ccccc1.O=C(O)C(F)(F)F.O=C(O)C(F)(F)F (centres unmarked) [GSK1325775]  24%
4. CC(=O)Nc1ccc(COc2ccc(Nc3ccnc4cc(-c5ccccn5)ccc34)cc2)cc1.Cl [GW440148]  18%
5. O=c1cc(N2CCOCC2)nc2n(Cc3cccc(Cl)c3Cl)c(C3CC3)nn12 [GSK2358994]  17%
6. O=C1Cc2cc(Nc3nc(NCc4cccc(S(=O)(=O)C(F)(F)F)c4)ncc3C(F)(F)F)ccc2N1  14%
7. O=C(c1ccc(-c2cc(-c3c[nH]nc3-c3ccccn3)ccn2)cc1)N1CCOCC1 [GW812171]  14%
8. Cc1ccc(C(=O)NCC(N)=O)cc1-n1c(C)cc(OCc2ccc(F)cc2F)c(Br)c1=O  13%
9. O=C(NCCCN1CCOCC1)c1cccc(Nc2nccc(Nc3ccc(Oc4ccccc4)cc3)n2)c1 [GW663929]  11%
10. CCc1ccnc(/C=C/c2n[nH]c3cc(Sc4ccccc4C(=O)NC)ccc23)c1  9%
11. Cc1nnc(-c2ccc3occ(-c4ccc(C(C)O)cc4)c3c2)o1 (centres unmarked)  8%
12. O=C(Nc1cccc(-c2nn3ncccc3c2-c2ccnc(Nc3cccc(C(F)(F)F)c3)n2)c1)c1c(F)cccc1F [GSK299495]  7%
13. CCc1nc(-c2cccc(C)c2)c(-c2ccnc(NCc3ccccc3)c2)s1  6%
14. Fc1ccc(-c2nn3c(OCC(F)(F)F)cccc3c2-c2ccncc2)cc1 [GW514784]  1%
15. COc1ccc(Nc2nccc(N3CCC(NC(=O)Nc4cccc(C(C)=O)c4)C3)n2)cc1 (centres unmarked) [GSK1379731]  0%
16. Cc1cn2c(=O)cc(N3CCOCC3)nc2n1Cc1cccc(Cl)c1Cl [GSK2334006]  0%
17. Fc1ccc(-c2ncn(CCCN3CCOCC3)c2-c2cccnc2)cc1 [SB-211743]  0%
18. C[C@@H](Oc1cc(-n2cnc3ccc(NC(=O)NC(C)(C)C)cc32)sc1C(N)=O)c1ccccc1Cl [GSK346294]  0%
19. c1ccc(-c2n[nH]cc2-c2ccnc3ccccc23)nc1 [GW271431]  0%
20. COc1ccc(Nc2nccc(N3CCC(NC(=O)Nc4cc(C)ccc4C)C3)n2)cc1 (centres unmarked) [GSK1379741]  0%
21. CN(C(=O)c1ccc(-c2cc(-c3c[nH]nc3-c3ccccn3)ccn2)cc1)C1CCOCC1 [GW810083]  0%
22. Cl.Oc1cccc(Nc2ccnc3cc(-c4ccncc4)ccc23)c1 [GW494601]  0%
23. O=c1cc(N2CCOCC2)nc2n(Cc3cccc(F)c3)ccn12 [GSK2297430]  0%
24. COc1ccc(CNC(=O)NC2CCN(c3ccnc(Nc4ccc(OC)cc4)n3)C2)cc1 (centres unmarked) [GSK1379727]  0%
25. Cc1nnc(-c2ccc(C)c(-c3ccc(C(=O)Nc4ccc(NS(C)(=O)=O)cc4)cc3)c2)o1 [GW702865]  0%
26. Cc1nnc(-c2ccc3ncc(-c4ccc(S(C)=O)cc4)n3c2)o1 (centres unmarked)  0%
27. CCn1cnc2c(N)ncnc21 [GW345098]  0%
28. [2H]C([2H])(c1cccc(C(F)(F)F)c1C)n1ccn2c(=O)nc(N3CCOCC3)cc12 [GSK2336394]  0%
29. CN1c2ccc(NCc3ccc(F)cc3)cc2-c2c(cnn2C)S1(=O)=O  0%
30. COCCNC(=O)c1ccc(-c2cc(C(=O)NC3CC3)cc(F)c2C)cc1 [GW868318]  0%
31. N#Cc1ccc(-c2cc(-c3c[nH]nc3-c3ccccn3)ccn2)cc1 [GW693028]  0%
32. O=C(NOCC1CC1)c1ccc(F)c(F)c1Nc1ccc(I)cc1Cl  0%

What follows are compounds tested on MELK. Conditions: concentration: 1 μM, replicates: in singlicate; 1 µM; n = 1.

`CC(C)(CN)c1nc(-c2ccc(Cl)c(O)c2)c(-c2ccncc2)[nH]1.O=C(O)C(F)(F)F` [SB-477794] was tested, and the “%Inh” value was 25% and 51%.
With `NCCNS(=O)(=O)c1ccc(-c2ccnc3[nH]ccc23)cc1` [GSK977617] the “%Inh” value was 99.2% and 95.2%.
`Cl.Cl.Cl.Fc1ccc(-c2ncn(C3CCNCC3)c2-c2ccnc(Nc3ccccc3)n2)cc1` [SB-238039] was tested, and the “%Inh” value was 51% and 31%.
